Screens (PubChem)
Many of the other results were omitted from the sample, so hits are more common in it than they were.
VCAM1 pot = enhances TNF alpha induced VCAM1 expression in HUVEC; HUVEC TNFa-stimulated VCAM-1 immunofluorescence, high-content imaging; scaled per plate to unstimulated/TNFa-only wells; activation, % at 2 µM; hit rate 0.19% among 93,000; AID 808;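 active = activation above the screen mean plus 3 SD, with well images confirming the hit on visual review, cut at about 28% in these data, passing the limit was not always enough; inconclusive = activation above that limit but images do not confirm it; inactive = activation not above that limit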;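 note: signal is the number of cytoplasmic VCAM-1 stained grains per positive cell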
VCAM1 pot confirm = enhancers of VCAM1 induction in HUVEC – imaging, triplicate retest, confirmation; shares compounds with VCAM1 pot; HUVEC TNFa-stimulated VCAM-1 immunofluorescence imaging; activation, % at 2 µM; 230 tested, under 10 active;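 active = activation above 30% in triplicate retests at 2 µM, then confirmed by visual review of the well images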;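 note: scaled per plate between unstimulated and TNFa-stimulated DMSO control wells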
The depositor's hits bear a star; ? = inconclusive.

SMILES	VCAM1 pot	others
COC(=O)CCCC[C@@H]1SC[C@@H](NC(=O)OC)[C@@H]1NC(=O)OC	-6.9
CCOC(=O)C1CCCN(c2ncnc3c2cnn3-c2ccc(Cl)cc2)C1 (stereo not given)	39.7*	VCAM1 pot confirm=-11.9
N#Cc1cc(-c2ccccc2)nnc1Oc1ccccc1Cl	-3.4
c1ccc(-c2cc(N3CCCCCC3)n[nH]2)cc1	13.4
c1ccc(CSc2nnc(-c3ccncc3)o2)cc1	57.6*	VCAM1 pot confirm=-12.8
COCCSc1nnc(NC(=O)CSCc2ccccc2)s1	19.6
CC1(C)Cc2ccccc2C(=NCCCCCC(=O)O)N1	33.0
COc1ccc2oc(=O)c(C(C)=O)cc2c1	1.7
CCCOC(=O)C1C2C=C[C@]3(CN(CCc4ccccc4)C(=O)[C@H]13)O2 (stereo not given in full)	-93.0
CCC/C(=N/NC(=O)c1csc(C)c1C)c1ccc(Cl)s1	1.0
NC(=O)c1oc2ccccc2c1NC(=O)CN1CCCCC1	5.9
CCc1nnc(NC(=O)CSc2nnc(CSc3nc(C)cc(C)n3)o2)s1	-1.7
COc1ccc(OCCOC(=O)c2cccc(-n3cnnn3)c2)cc1	-2.7
Cc1cc(NC(=O)CSc2nc3ccccc3c(=O)n2C2CCCC2)no1	-67.7
COc1ccc(-c2nc(C#N)c(NCCCN(C)C)o2)cc1OC	-96.6
Nc1cc(-c2ccccc2)nn1Cc1ccc(Cl)cc1	-1.4
Cc1cccc(NS(=O)(=O)c2ccc(C)c(C(=O)OCC(=O)Nc3cc(C)on3)c2)c1	-5.6
O=C(Oc1ccc2ccc(OC(=O)N3CCOCC3)cc2c1)N1CCOCC1	2.7
COC(=O)C(C)Sc1nnc(-c2ccncc2)o1 (stereo not given)	-19.3
COCCCn1c(SCC(=O)NCc2ccccc2)nc2ccccc2c1=O	-2.3
COc1ccc(CN(C(=O)CNC(=O)c2ccco2)C(C(=O)NC2CCCC2)c2ccco2)cc1 (stereo not given)	-7.6
COc1cccc(N/C=C(\C#N)c2ccc(OCCCF)cc2)c1	0.0
CCc1cccc(OCCCCN(CC)CC)c1	9.5
Cc1nc(CS(=O)c2ccccc2)cc(N2CCOCC2)n1 (stereo not given)	-16.3
Cc1nccn1CC(O)COc1ccccc1 (stereo not given)	8.0
SMILES	VCAM1 pot	others
CCc1nc(SCC(=O)N2c3ccccc3CC2C)c2c(C)c(C)sc2n1 (stereo not given)	-0.4
CN(CC(=O)Nc1nc2ccccc2s1)S(=O)(=O)c1ccccc1	16.3
O=C1C=C(O)CC(c2ccc(Cl)cc2)C1 (stereo not given)	-2.8
O=c1c(Cl)c(NCCO)ncn1-c1ccccc1	-9.0
N#CCCN(C(=O)CSc1ccc2c(c1)OCCO2)c1ccc(F)cc1	-26.5
CS(=O)(=O)N(CC(=O)N1CCN(c2ccccc2F)CC1)c1cc(C(F)(F)F)ccc1Cl	-3.4
CC(=O)Nc1cccc(NC(=O)c2cc3ccccc3o2)c1	-5.6
CCOC(=O)c1cc(C)n(CCc2ccccc2)c1C	-9.0
C/C(Cl)=C/CN1C(=O)C2C3C=CC(C3)C2C1=O (stereo not given)	-13.1
Cn1c(SCC(=O)CC(=O)Nc2ccccc2)nnc1-c1ccc(O)cc1	-7.9
Cc1ccc(SCC(=O)NCc2cccnc2)cc1	-8.0
CCCC1(C(=O)OCC)NC(c2ccc(OC)cc2OC)C2C(=O)N(c3ccc4c(c3)OCCO4)C(=O)C21 (stereo not given)	-7.1
O=C(N/C=C/c1ccc(Cl)cc1)NCc1ccc(Cl)cc1	9.8
Cc1c(NC(=O)CC2CC(C)OC2=O)c(=O)n(-c2ccccc2)n1C (stereo not given)	1.7
Cc1nccn1CC(O)COC1CCCCC1 (stereo not given)	?	VCAM1 pot confirm=-19.9
CC(C)CN1C(=O)c2ccc(C(=O)Nc3nccs3)cc2C1=O	-24.4
CCc1c(C)nc(SC)n(CC#N)c1=O	-20.1
COc1ccc2c(C)cc(SCC(=O)N3CCOCC3)nc2c1	?	VCAM1 pot confirm=-21.1
Cn1cnnc1SCC(=O)Nc1ccccc1C(=O)NC1CC1	35.8*	VCAM1 pot confirm=-13.4
Cc1nc(-c2ccccc2)cc(N2CCCC2)n1	61.4*	VCAM1 pot confirm=-7.7
CCc1ccc(C(=O)NC(CC(C)C)C(=O)O)cc1 (stereo not given)	-1.2
COc1ccc(Cl)cc1NC(=O)COc1cccc(-n2cnnn2)c1	?	VCAM1 pot confirm=6.6
CCN1CCN(C(c2cccs2)C(C)NS(=O)(=O)c2ccc(Br)cc2)CC1 (stereo not given)	3.9
Cc1c2cccn2cc[n+]1C	-24.4
CCCSc1nnc(-c2cnn(-c3ccccc3)c2-n2cccc2)n1C	36.2*	VCAM1 pot confirm=-2.8
COc1ccc(Cl)cc1N(CC(=O)Nc1ccccc1SC)S(C)(=O)=O	-5.9
O=C(NCCN1CCOCC1)Nc1ccc(Cl)cc1Cl	1.2
CC(=O)c1c(N2CCC(C(N)=O)CC2)nc(=S)n(-c2ccccc2)c1C	0.9
Cc1cccc(NC(=O)c2sc3nc(-c4ccccc4)cn3c2C)n1	41.6*	VCAM1 pot confirm=-12.2
COC(=O)c1cccc(NC(=O)C23CC4CC(C2)CC(n2cncn2)(C4)C3)c1	-7.6
